In article PMC12864922, “TDP-43 directly inhibits mRNA accumulation in neurites through modulation of mRNA stability” one finds binding signal data, which are given here for 9 molecules.

Over roughly 9,900 sequences, “r (bound/input frequency ratio)” has its median near 0.7; the highest 2% begin near 6.5. The sample holds the highest values, similar sequences and a random draw of the others, so the mix is not that of the screen.

To fix the notation:
B1: ENSMUSG00000042529.390|Kcnj12 (ssRNA)
RNA: GGGAGUUCUACAGUCCGACGAUCGCUUCGAUAUCCGCAUGCUAGGCCACAGACAUGAUCAGUCCGACUUGAGUCCCUGCCCUGCCCUGGUUAUGCAGGCUGUACGACGCAGUGUGCAUCAGUCUGAGGAGUCUGGUGGUAAGUAAGCCUCUGCAGCAGACCCUGUCGGAGGCCAUGGGGGCGUGUGUGUGUGUGUGUGUGUGUGUGUGUGUGUGUGUGUGUGUGUGUGUGUGUGAACAUGUGUGAGGGUGUGGAGGUCCCAGGGUGUGUGUAUGUGAAUGUCAGUGGCUUGGGUGCUGUGUGGCUCUUGCGGUCGCACUAGUGUGGAAUUCUCGGGUGUCAAGG
B2: ENSMUSG00000042529.391|Kcnj12 (ssRNA)
RNA: GGGAGUUCUACAGUCCGACGAUCGCUUCGAUAUCCGCAUGCUAAGACAUGAUCAGUCCGACUUGAGUCCCUGCCCUGCCCUGGUUAUGCAGGCUGUACGACGCAGUGUGCAUCAGUCUGAGGAGUCUGGUGGUAAGUAAGCCUCUGCAGCAGACCCUGUCGGAGGCCAUGGGGGCGUGUGUGUGUGUGUGUGUGUGUGUGUGUGUGUGUGUGUGUGUGUGUGUGUGUGAACAUGUGUGAGGGUGUGGAGGUCCCAGGGUGUGUGUAUGUGAAUGUCAGUGGCUUGGGUGCUGUGUGGAGAGAGCUCUUGCGGUCGCACUAGUGUGGAAUUCUCGGGUGUCAAGG
B3: ENSMUSG00000042529.414|Kcnj12 (ssRNA)
RNA: GGGAGUUCUACAGUCCGACGAUCGCUUCGAUAUCCGCAUGCUAGUGUGUGUGUGUGUGUGUGUGUGUGUGUGUGUGUGUGUGUGUGUGUGAACAUGUGUGAGGGUGUGGAGGUCCCAGGGUGUGUGUAUGUGAAUGUCAGUGGCUUGGGUGCUGUGUGGAGAGAGAGAGAGAGAGAGAGAGAGAGAGAGAGAGAGAGAGAGAGAGAGAGCUGCACAGGAUGAAGCAGCUGCCCUGAGCCCAUCUGGUGCUGUGCACCUGGUCCUUGUCCAGCCGAGGGCCUGGGGGCAGAAGAACACACCAUACUCUUGCGGUCGCACUAGUGUGGAAUUCUCGGGUGUCAAGG
B4: ENSMUSG00000042529.389|Kcnj12 (ssRNA)
RNA: GGGAGUUCUACAGUCCGACGAUCGCUUCGAUAUCCGCAUGCUAGAUGCUGGCCACAGACAUGAUCAGUCCGACUUGAGUCCCUGCCCUGCCCUGGUUAUGCAGGCUGUACGACGCAGUGUGCAUCAGUCUGAGGAGUCUGGUGGUAAGUAAGCCUCUGCAGCAGACCCUGUCGGAGGCCAUGGGGGCGUGUGUGUGUGUGUGUGUGUGUGUGUGUGUGUGUGUGUGUGUGUGUGUGUGUGAACAUGUGUGAGGGUGUGGAGGUCCCAGGGUGUGUGUAUGUGAAUGUCAGUGGCUUGGGUGCUCUCUUGCGGUCGCACUAGUGUGGAAUUCUCGGGUGUCAAGG
B5: ENSMUSG00000042529.392|Kcnj12|56:60;127:179;184:189;193:197;209:219;242:247 (ssRNA)
RNA: GGGAGUUCUACAGUCCGACGAUCGCUUCGAUAUCCGCAUGCUAGAUCAGUCCGACUUGAGUCCCUGCCCUGCCCUGGUUAUGCAGGCUGUACGACGCACACACCAUCAGUCUGAGGAGUCUGGUGGUAAGUAAGCCUCUGCAGCAGACCCUGUCGGAGGCCAUGGGGGCCACACACACACACACACACACACACACACACACACACACACACACACACACACAACAACACACAGGCACACGAGGUCCCAGGCACACACAUACUGAAUGUCAGUGGCUUGGGUGCACACACGAGAGAGAGAGAGCUCUUGCGGUCGCACUAGUGUGGAAUUCUCGGGUGUCAAGG
B6: ENSMUSG00000042529.394|Kcnj12 (ssRNA)
RNA: GGGAGUUCUACAGUCCGACGAUCGCUUCGAUAUCCGCAUGCUAUUGAGUCCCUGCCCUGCCCUGGUUAUGCAGGCUGUACGACGCAGUGUGCAUCAGUCUGAGGAGUCUGGUGGUAAGUAAGCCUCUGCAGCAGACCCUGUCGGAGGCCAUGGGGGCGUGUGUGUGUGUGUGUGUGUGUGUGUGUGUGUGUGUGUGUGUGUGUGUGUGUGAACAUGUGUGAGGGUGUGGAGGUCCCAGGGUGUGUGUAUGUGAAUGUCAGUGGCUUGGGUGCUGUGUGGAGAGAGAGAGAGAGAGAGAGAGAGCUCUUGCGGUCGCACUAGUGUGGAAUUCUCGGGUGUCAAGG
B7: ENSMUSG00000043670.183|Diras1 (ssRNA)
RNA: GGGAGUUCUACAGUCCGACGAUCGCUUCGAUAUCCGCAUGCUAGACAGAAUCUGAGCCUCUUUGCUGGUCAUGUGUACUCUGGAGACUGUCCCCCAUGUCUGCCCUGAGUUACGGAGCCCCUGUGGUAUCUGCGAGACUGUCCAGGAGACUUGAGUGGCUCCUGGGCCUGUGUCCCACCCAGAUGAGGGUGACUUAGAAUUCUGUGUUUAUGUGCCUGUGUGUGUGGAUGGGUGUGUGUCUGUCUUGGGAUGGGGUGUUCUUGCACCACUUUGUGUUCUUAGUGAGACCACAGUGUAAGUGGCCUCUUGCGGUCGCACUAGUGUGGAAUUCUCGGGUGUCAAGG
B8: ENSMUSG00000042529.395|Kcnj12 (ssRNA)
RNA: GGGAGUUCUACAGUCCGACGAUCGCUUCGAUAUCCGCAUGCUACCCUGCCCUGCCCUGGUUAUGCAGGCUGUACGACGCAGUGUGCAUCAGUCUGAGGAGUCUGGUGGUAAGUAAGCCUCUGCAGCAGACCCUGUCGGAGGCCAUGGGGGCGUGUGUGUGUGUGUGUGUGUGUGUGUGUGUGUGUGUGUGUGUGUGUGUGUGUGAACAUGUGUGAGGGUGUGGAGGUCCCAGGGUGUGUGUAUGUGAAUGUCAGUGGCUUGGGUGCUGUGUGGAGAGAGAGAGAGAGAGAGAGAGAGAGAGAGCUCUUGCGGUCGCACUAGUGUGGAAUUCUCGGGUGUCAAGG
B9: ENSMUSG00000042529.413|Kcnj12 (ssRNA)
RNA: GGGAGUUCUACAGUCCGACGAUCGCUUCGAUAUCCGCAUGCUAGUGUGUGUGUGUGUGUGUGUGUGUGUGUGUGUGUGUGUGUGUGUGUGUGUGUGAACAUGUGUGAGGGUGUGGAGGUCCCAGGGUGUGUGUAUGUGAAUGUCAGUGGCUUGGGUGCUGUGUGGAGAGAGAGAGAGAGAGAGAGAGAGAGAGAGAGAGAGAGAGAGAGAGAGAGCUGCACAGGAUGAAGCAGCUGCCCUGAGCCCAUCUGGUGCUGUGCACCUGGUCCUUGUCCAGCCGAGGGCCUGGGGGCAGAAGAACACCUCUUGCGGUCGCACUAGUGUGGAAUUCUCGGGUGUCAAGG

Chain of TDP-43 (Q13148 whole entry): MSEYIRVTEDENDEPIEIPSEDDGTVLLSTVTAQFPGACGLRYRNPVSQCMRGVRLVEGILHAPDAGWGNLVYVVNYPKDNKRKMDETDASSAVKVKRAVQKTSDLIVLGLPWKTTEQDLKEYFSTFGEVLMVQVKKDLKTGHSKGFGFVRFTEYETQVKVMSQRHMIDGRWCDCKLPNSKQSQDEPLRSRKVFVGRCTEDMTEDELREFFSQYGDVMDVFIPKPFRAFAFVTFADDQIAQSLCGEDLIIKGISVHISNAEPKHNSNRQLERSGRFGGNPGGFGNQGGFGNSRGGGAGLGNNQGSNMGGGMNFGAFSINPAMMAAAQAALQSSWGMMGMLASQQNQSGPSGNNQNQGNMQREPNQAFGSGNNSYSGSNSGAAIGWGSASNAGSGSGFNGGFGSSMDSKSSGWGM

This experiment has as its target TDP-43 (Homo sapiens, UniProt Q13148 1-414). Put plainly: RNA Bind-n-Seq with designed 260-mer pool; 25 mM Tris-HCl, 150 mM KCl, 3 mM MgCl2, BSA (printed 500 mg/mL), 20 units/mL SUPERase IN; pH not stated; 500 nM RNA pool, 1 h, 4 C; TDP-43 5, 50, 500 nM; high values mean tight binding. Conditions: protein: recombinant; tags: SBP (GST cleaved off with PreScission; pGEX-GST-SBP). The gist of the method:
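An in vitro-transcribed pool of 260-nt 3′ UTR oligos (500 nM) was incubated for 1 h at 4 °C with recombinant SBP-tagged TDP-43 at 5, 50 or 500 nM held on streptavidin beads. The buffer contained 25 mM Tris-HCl, 150 mM KCl, 3 mM MgCl2, BSA and SUPERase IN. Biotin-eluted bound RNA was sequenced, and binding, R, is each oligo's normalized read abundance in the bound sample over that in input.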
On to B1, for which the binding signal was 8.92 R (bound/input frequency ratio).

Turning to B2, the binding signal was 10.1 R (bound/input frequency ratio).

As for B3, the binding signal was 5.01 R (bound/input frequency ratio).

For the molecule B4, the binding signal is 7.39 R (bound/input frequency ratio).

Regarding B5, the binding signal is 2.98 R (bound/input frequency ratio).

As to B6, the binding signal was 5.55 R (bound/input frequency ratio).

With B7, the binding signal was 5.8 R (bound/input frequency ratio).

As to B8, the binding signal was 5.73 R (bound/input frequency ratio).

With B9, the binding signal was 4.88 R (bound/input frequency ratio).
